Inconclusive results are not listed. A call without a number means that no potency is given here. The source made the active and inactive calls. The call rests on the fitted dose curve; in most records, active means well fitted inhibition curve with a large enough effect; inconclusive means small, poorly fitted or top-dose-only effect; inactive means flat fitted curve, though single readings scatter.
Biological target: Calcium and integrin-binding protein 1 (Homo sapiens) (UniProt Q99828)
Assay: Primary qHTS for Identification of Calcium Integrin Binding Protein 1 (CIB1) Competitor (AID 1508620);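 further: GST tagged CIB1 binding a fluorescein labelled alphaIIb integrin peptide tracer; top concentration of the series differs between compounds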
Conditions: CIB1-GST / FITC-alphaIIb peptide fluorescence polarization; series mostly up to 114 µM
Method in brief: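 CIB1-GST (1 uM final) and compound incubated 15 min at room temperature before adding FITC-alphaIIb peptide tracer (100 nM final). Competition for binding read by fluorescence polarization (ex 480, em 540) after another 15 min at room temperature.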

Chain of Calcium and integrin-binding protein 1 (Homo sapiens) (Q99828 whole entry, looked up): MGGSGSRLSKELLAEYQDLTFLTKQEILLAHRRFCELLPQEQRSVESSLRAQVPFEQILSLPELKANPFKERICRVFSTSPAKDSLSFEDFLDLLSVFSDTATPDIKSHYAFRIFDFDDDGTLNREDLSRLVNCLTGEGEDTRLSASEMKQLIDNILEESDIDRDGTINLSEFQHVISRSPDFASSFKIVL

Compound | Potency
Cc1cccc(-c2ccc3ncnc(N(C)Cc4ccco4)c3c2)c1 | inactive
CC(=O)c1ccc(N2CCN(S(=O)(=O)c3ccc4c(c3)C(=O)OC4)CC2)cc1 | inactive
COc1cccc(CNc2ccc(S(=O)(=O)Nc3nc4c(C)cccc4s3)cc2)c1O | inactive
Fc1cc(Nc2nc(-c3ccncc3)nc3ccccc23)ccc1-c1ccc(F)c(F)c1F | inactive
Cc1cc2c(s1)c1cnn(Cc3c(Cl)ccc(C)c3F)c(=O)c1n2C | inactive
CC(C)(C)NS(=O)(=O)c1cccc(Nc2nn3c(=O)c4ccccc4nc3s2)c1 | inactive
Cc1cnc(-c2ccccc2N(C)C)nc1NCc1ccc(-c2cccnc2)cc1 | inactive
COc1ccc(N2CCN(S(=O)(=O)c3ccc4c(c3)CC(=O)N4)CC2)cc1 | inactive
O=C(O)c1ccc2c(c1)C(=O)N([C@H](Cc1ccccc1)C(=O)O)C2=O | inactive
CN(C)c1ccccc1-c1csc(N2CCC(C(N)=O)CC2)n1 | inactive
Cc1ccc(OCCn2c(CCNC(=O)c3ccccc3F)nc3ccccc32)cc1 | inactive
Cc1ccc(C)c(SC2=NS(=O)(=O)c3ccccc32)c1 | inactive
O=C(/C=C/c1ccccc1Br)NCCc1nc2ccccc2[nH]1 | inactive
Oc1ccc(-c2ccccc2F)c2cccnc12 | inactive
Cc1cc(C)nc(NC(=S)N2CCN(c3cncs3)CC2)c1 | inactive
O=C(CN1C(=O)N/C(=C\c2cn(-c3cccc(C(=O)O)c3)cn2)C1=O)Nc1ccccc1Cl | inactive
NNc1ccc(NC(=O)c2cccs2)cn1 | inactive
O=S(=O)(c1cccc(Cl)c1)N1CCN(S(=O)(=O)c2ccc3c(c2)OCCO3)CC1 | inactive
O=C(Nc1ncc(-c2ccccc2)s1)c1ccc(-c2cccc([N+](=O)[O-])c2)o1 | inactive
N#Cc1ccc(-c2ccc(CNc3ccc(N4CCOCC4)cc3)o2)cc1 | inactive

Compound | Potency
COc1cccc(-c2ccc3ncnc(NCc4cccc(C)c4)c3c2)c1 | inactive
COc1cccc(C2c3c(ncn(-c4ccccc4Cl)c3=N)Oc3ccc4ccccc4c32)c1 (stereo not given) | inactive
Cc1cc(C)nc(NC(=S)N2CCN(c3ccc(C(F)(F)F)cn3)CC2)c1 | inactive
CN(CCC1CCCO1)c1ncnc2ccc(-c3ccc4c(c3)OCO4)cc12 (stereo not given) | inactive
COc1cccc(C2=Nn3c(nnc3-c3cc(OC)ccc3OC)SC2)c1 | inactive
Cc1cc(C)nc(NC(=S)N2CCN(c3ccc(C(F)(F)F)cc3C(F)(F)F)CC2)c1 | inactive
N#Cc1cccc(NC(=O)Nc2nnc(-c3ccncc3)s2)c1 | inactive
COc1ccc([C@H]2[C@H](c3ccccc3)C(=O)N2Cc2ccccc2)cc1COc1ccc(NC(C)=O)cc1 | inactive
O=c1c2ccc(F)cc2nc2sc(Nc3ccc4c(c3)CCC4)nn12 | inactive
Cc1ccnc(NC(=S)NC2CCCN(c3cccc(C(F)(F)F)c3)C2)c1 (stereo not given) | inactive
Cc1ccc(OCCn2c(CCNC(=O)c3cccc(C#N)c3)nc3ccccc32)cc1 | inactive
Cc1cc2c(s1)c1cnn(Cc3ccc(F)cc3)c(=O)c1n2C | inactive
N#Cc1c(-c2ccc(F)cc2)no[n+]1[O-] | inactive
O=C(COC(=O)CNC(=O)c1ccccc1Cl)Nc1ccccc1Cl | inactive
Cc1ccc(OCCn2c(CCNC(=O)c3cccc(C)c3)nc3ccccc32)cc1 | inactive
N#Cc1cccc(CSc2nc3ncc(Br)cc3[nH]2)c1 | inactive
Cc1ccc(CNc2ccc(N3CCNCC3)cc2)cc1 | inactive
Cc1cnc(-c2ccccc2C(C)C)nc1NCc1ccc(C(N)=O)cc1 | inactive
COc1ccc(C(=O)N(Cc2ccco2)Cc2cccs2)c(O)c1 | inactive
O=C(Nc1ncc(Cc2ccc(C(F)(F)F)cc2)s1)c1ccco1 | inactive

Source: PubChem BioAssay (NCATS)
